What follows are molecules tested against G protein-coupled receptor kinase 6 (Homo sapiens) (UniProt P43250). Details: at 1 µM.
Chain of G protein-coupled receptor kinase 6 (Homo sapiens) (P43250 whole entry, looked up): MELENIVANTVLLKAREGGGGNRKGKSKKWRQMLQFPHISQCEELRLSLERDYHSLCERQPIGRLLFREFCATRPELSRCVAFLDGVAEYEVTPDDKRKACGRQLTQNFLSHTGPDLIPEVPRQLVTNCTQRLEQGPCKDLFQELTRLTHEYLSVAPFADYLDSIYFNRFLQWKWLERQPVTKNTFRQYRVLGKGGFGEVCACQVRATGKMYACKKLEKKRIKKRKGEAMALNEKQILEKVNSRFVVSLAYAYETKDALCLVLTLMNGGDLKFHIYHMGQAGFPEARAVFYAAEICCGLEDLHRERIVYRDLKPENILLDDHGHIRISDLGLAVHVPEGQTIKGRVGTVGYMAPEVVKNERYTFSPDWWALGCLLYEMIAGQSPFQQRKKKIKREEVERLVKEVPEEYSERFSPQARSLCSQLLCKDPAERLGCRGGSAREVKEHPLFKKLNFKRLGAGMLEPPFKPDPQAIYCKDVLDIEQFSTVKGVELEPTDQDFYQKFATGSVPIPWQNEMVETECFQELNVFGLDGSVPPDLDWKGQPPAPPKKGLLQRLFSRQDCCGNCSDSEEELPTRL

Row | SMILES | inhibition
1 | NC(=O)Cc1ccccc1Oc1nccc(-c2c(-c3ccc(F)cc3)ncn2C2CCNCC2)n1 | -0.72%
2 | NS(=O)(=O)c1ccc(Nc2cc(-c3ccc(O)c(F)c3)n[nH]2)cc1 | -0.57%
3 | Clc1ccc(CNc2nccc(-c3cnn4ncccc34)n2)cc1 | 1.78%
4 | COc1ccc2cc(-c3c(-c4ccncc4)nc(-c4ccc([S+](C)[O-])cc4C)n3C)ccc2c1 (stereo not drawn) | -0.69%
5 | NS(=O)(=O)c1ccc(N/N=C2\C(=O)Nc3ccc(-c4cnco4)cc32)cc1 | 2.71%
6 | O=C1Nc2ccccc2/C1=C/Nc1ccc(-n2cncn2)cc1 | 14.8%
7 | Fc1ccc(-c2ncn(C3CCNCC3)c2-c2ccnc(Oc3ccc(Oc4ccccc4)cc3)n2)cc1 | 6.73%
8 | COc1cc2ncn(-c3cc(OCc4ccccc4C(F)(F)F)c(C(C)=O)s3)c2cc1OC | 0.01%
9 | CN(C)CCOc1ccc(-c2cc(-c3ccc4c(c3)CCC4=NO)c(-c3ccncc3)o2)cc1 | -0.1%
10 | Cc1ccc(NC(=O)c2ccoc2)cc1-c1ccc(C(=O)NCC2CC2)cc1 | 1.27%
11 | O=C(Nc1n[nH]c2nc(-c3ccc(O)cc3)c(Br)cc12)C1CC1 | 32.6%
12 | COc1cc(N2CCN(C(C)C)CC2)ccc1Nc1nc(Nc2ccc(F)cc2C(=O)NC[C@@H](O)CO)c2cc[nH]c2n1 | 13%
13 | COc1ccc2cc(-c3c(-c4ccncc4)nc(-c4ccc(S(C)(=O)=O)cc4C)n3C)ccc2c1 | 8.14%
14 | CCN(CC)Cc1ccc(Nc2nccc(-c3cnn4ncccc34)n2)cc1 | 1.08%
15 | c1ccc(Oc2ccc(Nc3ncc(-c4ccccc4)o3)cc2)cc1 | 0.81%
16 | CCc1cccc(CC)c1/C=C/c1cncc(C(=O)NC)c1 | -0.96%
17 | NC(=O)c1cc(-c2ccc(F)cc2)cc(-c2ccncc2)c1N | 6.88%

Row | SMILES | inhibition
18 | COc1cc(Nc2ncc3c(C)nc(-c4cccc(Oc5ccccc5)c4)n3n2)cc(OC)c1OC | -5.44%
19 | C[C@@H](Oc1cc(-n2cnc3ccc(OC4CCN(C)CC4)cc32)sc1C(N)=O)c1ccccc1Cl | 6.21%
20 | CN(c1ccc(NC(=O)Nc2c(Cl)cccc2Cl)cc1)c1ccnc(Nc2cccc(CS(C)(=O)=O)c2)n1 | 3.8%
21 | Cc1ccc(C(=O)NC2CCC2)cc1-c1ccc(C(=O)NCC2CC2)cc1 | 1.27%
22 | COc1ccc2ncn(-c3cc(O[C@H](C)c4ccccc4Cl)c(C(N)=O)s3)c2c1 | 0.35%
23 | CCC(=O)Nc1ccc(C)c(-c2ccc(C(=O)NCC3CC3)cc2)c1 | 3.82%
24 | CCS(=O)(=O)c1ccc(OC)c(Nc2ncc(-c3ccccc3Cl)o2)c1 | -0.11%
25 | Fc1ccc(-c2c(-c3ccncc3)nc3n2CCS3)cc1 | 4.18%
26 | COC(=O)Nc1nc2ccc(Sc3ccc(NC(=O)Nc4cc(C(F)(F)F)ccc4F)cc3)cc2[nH]1 | -0.1%
27 | O=C(Nc1n[nH]c2cc(-c3cc(F)ccc3F)ccc12)C1CC1 | 3.76%
28 | CS(=O)(=O)CCNCc1cc(-c2cc3c(Nc4ccc(OCc5cccc(F)c5)c(Cl)c4)ncnc3s2)cs1 | 6.32%
29 | CCc1nccc2c1nc(-c1nonc1N)n2CC | -2.13%
30 | COc1cc(C)c(N(C)C(=O)CN(C)C)cc1Nc1nc(Nc2cccc(F)c2C(N)=O)c2cc[nH]c2n1 | 17.8%
31 | Nc1nccc(-c2c(-c3ccc(F)cc3)ncn2C2CCC(O)CC2)n1 (stereo not drawn) | -1.92%
32 | O=C1NC(=O)C(c2cccc(Cl)c2)=C1Nc1ccc(Cl)c(C(=O)O)c1 | 8.66%
33 | CN(C)CCCNc1nccc(-c2c(-c3ccc(F)cc3)nn3cc(C(F)(F)F)ccc23)n1 | -2.93%
34 | Fc1ccc(-c2nc3n(c2-c2ccncc2)CCS3)cc1 | -0.16%

Each molecule was assayed against T1, Rhodopsin kinase GRK7 (Homo sapiens) (UniProt Q8WTQ7). Details: at 0.1 µM.
T1 sequence (whole entry): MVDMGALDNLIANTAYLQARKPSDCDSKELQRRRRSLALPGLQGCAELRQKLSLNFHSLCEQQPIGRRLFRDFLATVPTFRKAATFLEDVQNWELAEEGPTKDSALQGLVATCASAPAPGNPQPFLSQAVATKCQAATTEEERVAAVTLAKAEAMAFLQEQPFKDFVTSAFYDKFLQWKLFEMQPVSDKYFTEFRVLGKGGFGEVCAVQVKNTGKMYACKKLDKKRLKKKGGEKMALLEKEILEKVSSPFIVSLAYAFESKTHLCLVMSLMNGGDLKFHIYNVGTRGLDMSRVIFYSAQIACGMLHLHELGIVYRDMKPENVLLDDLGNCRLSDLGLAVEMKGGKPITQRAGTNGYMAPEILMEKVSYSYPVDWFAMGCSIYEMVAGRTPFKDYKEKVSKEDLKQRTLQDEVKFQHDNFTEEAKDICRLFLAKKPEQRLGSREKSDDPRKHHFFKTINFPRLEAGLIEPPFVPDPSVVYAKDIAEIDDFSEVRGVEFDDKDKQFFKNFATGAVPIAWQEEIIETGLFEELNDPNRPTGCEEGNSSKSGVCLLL

Row | SMILES | inhibition
35 | NC(=O)Cc1ccccc1Oc1nccc(-c2c(-c3ccc(F)cc3)ncn2C2CCNCC2)n1 | 1%
36 | NS(=O)(=O)c1ccc(Nc2cc(-c3ccc(O)c(F)c3)n[nH]2)cc1 | -9.14%
37 | Clc1ccc(CNc2nccc(-c3cnn4ncccc34)n2)cc1 | 1.36%
38 | COc1ccc2cc(-c3c(-c4ccncc4)nc(-c4ccc([S+](C)[O-])cc4C)n3C)ccc2c1 (stereo not drawn) | -2.36%
39 | NS(=O)(=O)c1ccc(N/N=C2\C(=O)Nc3ccc(-c4cnco4)cc32)cc1 | 8.59%
40 | O=C1Nc2ccccc2/C1=C/Nc1ccc(-n2cncn2)cc1 | 5.5%
41 | Fc1ccc(-c2ncn(C3CCNCC3)c2-c2ccnc(Oc3ccc(Oc4ccccc4)cc3)n2)cc1 | 10.9%
42 | COc1cc2ncn(-c3cc(OCc4ccccc4C(F)(F)F)c(C(C)=O)s3)c2cc1OC | 4.7%
43 | CN(C)CCOc1ccc(-c2cc(-c3ccc4c(c3)CCC4=NO)c(-c3ccncc3)o2)cc1 | 2.18%
44 | Cc1ccc(NC(=O)c2ccoc2)cc1-c1ccc(C(=O)NCC2CC2)cc1 | 3.35%
45 | O=C(Nc1n[nH]c2nc(-c3ccc(O)cc3)c(Br)cc12)C1CC1 | 5.77%
46 | COc1cc(N2CCN(C(C)C)CC2)ccc1Nc1nc(Nc2ccc(F)cc2C(=O)NC[C@@H](O)CO)c2cc[nH]c2n1 | 5.2%
47 | COc1ccc2cc(-c3c(-c4ccncc4)nc(-c4ccc(S(C)(=O)=O)cc4C)n3C)ccc2c1 | 4.36%
48 | CCN(CC)Cc1ccc(Nc2nccc(-c3cnn4ncccc34)n2)cc1 | 10.6%
49 | c1ccc(Oc2ccc(Nc3ncc(-c4ccccc4)o3)cc2)cc1 | 2.37%
50 | CCc1cccc(CC)c1/C=C/c1cncc(C(=O)NC)c1 | 1.2%
51 | NC(=O)c1cc(-c2ccc(F)cc2)cc(-c2ccncc2)c1N | 2.49%

Row | SMILES | inhibition
52 | COc1cc(Nc2ncc3c(C)nc(-c4cccc(Oc5ccccc5)c4)n3n2)cc(OC)c1OC | -0.36%
53 | C[C@@H](Oc1cc(-n2cnc3ccc(OC4CCN(C)CC4)cc32)sc1C(N)=O)c1ccccc1Cl | 10.7%
54 | CN(c1ccc(NC(=O)Nc2c(Cl)cccc2Cl)cc1)c1ccnc(Nc2cccc(CS(C)(=O)=O)c2)n1 | 3.79%
55 | Cc1ccc(C(=O)NC2CCC2)cc1-c1ccc(C(=O)NCC2CC2)cc1 | 2.9%
56 | COc1ccc2ncn(-c3cc(O[C@H](C)c4ccccc4Cl)c(C(N)=O)s3)c2c1 | 8.25%
57 | CCC(=O)Nc1ccc(C)c(-c2ccc(C(=O)NCC3CC3)cc2)c1 | 8.7%
58 | CCS(=O)(=O)c1ccc(OC)c(Nc2ncc(-c3ccccc3Cl)o2)c1 | -1.21%
59 | Fc1ccc(-c2c(-c3ccncc3)nc3n2CCS3)cc1 | 2.86%
60 | COC(=O)Nc1nc2ccc(Sc3ccc(NC(=O)Nc4cc(C(F)(F)F)ccc4F)cc3)cc2[nH]1 | -0.34%
61 | O=C(Nc1n[nH]c2cc(-c3cc(F)ccc3F)ccc12)C1CC1 | 1.22%
62 | CS(=O)(=O)CCNCc1cc(-c2cc3c(Nc4ccc(OCc5cccc(F)c5)c(Cl)c4)ncnc3s2)cs1 | 8.59%
63 | CCc1nccc2c1nc(-c1nonc1N)n2CC | -2.75%
64 | COc1cc(C)c(N(C)C(=O)CN(C)C)cc1Nc1nc(Nc2cccc(F)c2C(N)=O)c2cc[nH]c2n1 | -0.46%
65 | Nc1nccc(-c2c(-c3ccc(F)cc3)ncn2C2CCC(O)CC2)n1 (stereo not drawn) | -3.24%
66 | O=C1NC(=O)C(c2cccc(Cl)c2)=C1Nc1ccc(Cl)c(C(=O)O)c1 | 13.2%
67 | CN(C)CCCNc1nccc(-c2c(-c3ccc(F)cc3)nn3cc(C(F)(F)F)ccc23)n1 | -0.49%
68 | Fc1ccc(-c2nc3n(c2-c2ccncc2)CCS3)cc1 | 2.77%

Reference: ChEMBL document CHEMBL1961873, “Compounds: GSK PKIS; Assays: Nanosyn kinase panel” (2012)
